According to PubChem BioAssay AID1159580 (chemical genetic matrix, 2015):
Screen size: about 5,500 compounds; about 2,000 (36%) were called active. Not shown: some 18% with an inconclusive outcome. No stated cut-off is given here; in the data, active means normalized growth mostly below about 0.91 (no sharp cut-off); inconclusive means no clear call, values can overlap the other calls; inactive means mostly above about 0.92. The list shows a part of the results.

Test: chemical genetic growth profiling, strain panel (AID 1159580);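 further: tested at 20 µM; growth read once vehicle control cultures reached saturation at 30 °C; 1 = growth at the plate median or of vehicle wells; lower values mean less growth of the strain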
Details: S. cerevisiae deletion strains, growth OD
[1] = locus YDL101C, strain DUN1, hits give low values
[2] = locus YHR030C, strain SLT2, hits give low values

Measured: normalized growth

O=C(Nc1ccccc1Sc1ccc(C(F)(F)F)cc1[N+](=O)[O-])C(Cl)Cl
inactive: locus YAR019C, strain CDC15, hits give low values 0.997 | locus YBL105C, strain PKC1, hits give low values 0.994 | locus YBR135W, strain CKS1, hits give low values 0.987 | locus YBR136W, strain MEC1, hits give low values 0.991 | locus YBR160W, strain CDC28, hits give low values 0.994 | locus YDL017W, strain CDC7, hits give low values 1.01 | locus YDL028C, strain MPS1, hits give low values 0.992 | [1] 0.983 | locus YDL108W, strain KIN28, hits give low values 0.991 | locus YDL132W, strain cdc53, hits give low values 0.994 | locus YDL214C, strain PRR2, hits give low values 0.952 | locus YDR052C, strain DBF4, hits give low values 1 | locus YDR054C, strain cdc34, hits give low values 0.998 | locus YDR226W, strain ADK1, hits give low values 0.993 | locus YDR477W, strain SNF1, hits give low values 0.985 | locus YER123W, strain YCK3, hits give low values 0.958 | locus YER133W, strain GLC7, hits give low values 0.959 | locus YFL009W, strain cdc4, hits give low values 0.995 | locus YFL029C, strain CAK1, hits give low values 0.996 | locus YFR003C, strain YPI1, hits give low values 0.986 | locus YFR019W, strain FAB1, hits give low values 0.955 | locus YFR028C, strain CDC14, hits give low values 0.983 | locus YGR040W, strain KSS1, hits give low values 0.964 | locus YGR052W, strain FMP48, hits give low values 0.963 | locus YGR092W, strain DBF2, hits give low values 0.909 | [2] 0.985 | locus YHR079C, strain IRE1, hits give low values 0.973 | locus YHR082C, strain KSP1, hits give low values 1.02 | locus YHR205W, strain SCH9, hits give low values 0.864 | locus YIL147C, strain SLN1, hits give low values 0.995 | locus YJL095W, strain BCK1, hits give low values 0.894 | locus YJL128C, strain PBS2, hits give low values 0.945 | locus YJL157C, strain FAR1, hits give low values 0.961 | locus YJR016C, strain ILV3, hits give low values 0.999 | locus YJR066W, strain TOR1 (second series), hits give low values 0.933 | locus YJR066W, strain TOR1, hits give low values 1.01 | locus YKL048C, strain ELM1, hits give low values 0.949 | locus YKL067W, strain YNK1, hits give low values 0.934 | locus YKL101W, strain HSL1, hits give low values 0.946 | locus YKL193C, strain SDS22, hits give low values 0.996 | locus YKL203C, strain TOR2, hits give low values 1.01 | locus YLR113W, strain HOG1, hits give low values 0.907 | locus YLR133W, strain CKI1, hits give low values 0.947 | locus YLR403W, strain SFP1, hits give low values 0.915 | locus YML070W, strain DAK1, hits give low values 0.938 | locus YMR001C, strain CDC5, hits give low values 0.998 | locus YMR205C, strain PFK2 (second series), hits give low values 0.953 | locus YMR277W, strain FCP1, hits give low values 0.984 | locus YNL006W, strain LST8, hits give low values 0.986 | locus YNL020C, strain ARK1, hits give low values 0.959 | locus YNL161W, strain CBK1, hits give low values 0.993 | locus YNL183C, strain NPR1, hits give low values 0.96 | locus YNL207W, strain RIO2, hits give low values 0.989 | locus YNL222W, strain SSU72, hits give low values 0.99 | locus YNL307C, strain MCK1 (second series), hits give low values 0.903 | locus YOL078W, strain AVO1, hits give low values 0.99 | locus YOL136C, strain PFK27, hits give low values 0.907 | locus YOR061W, strain CKA2, hits give low values 0.97 | locus YOR119C, strain RIO1, hits give low values 1.05 | locus YOR231W, strain MKK1, hits give low values 0.935 | locus YOR329C, strain SCD5, hits give low values 0.997 | locus YPL031C, strain PHO85, hits give low values 0.984 | locus YPL153C, strain RAD53, hits give low values 0.991 | locus YPL204W, strain HRR25, hits give low values 0.958 | locus YPL209C, strain IPL1, hits give low values 0.992 | locus YPL256C, strain CLN2, hits give low values 1.02 | locus YPR025C, strain CCL1, hits give low values 0.997 | locus YPR106W, strain ISR1, hits give low values 0.996 | locus YPR111W, strain DBF20, hits give low values 0.967 | strain NNK1, hits give low values 0.976 | strain TSCII, hits give low values 0.992

Cc1nc(C(F)(F)F)nc(Sc2n[nH]c(-c3cc(Cl)cc(Cl)c3)n2)c1C
inactive: locus YAL013W, strain DEP1, hits give low values 1.03 | locus YBR229C, strain ROT2, hits give low values 1.01 | locus YCL061C, strain MRC1, hits give low values 1 | [1] 0.996 | locus YDL134C, strain PPH21, hits give low values 1.01 | locus YDR150W, strain NUM1, hits give low values 0.996 | locus YEL061C, strain CIN8, hits give low values 0.985 | locus YGR078C, strain PAC10, hits give low values 1.01 | locus YGR229C, strain SMI1, hits give low values 1.01 | [2] 1.02 | locus YHR087W, strain rtc3, hits give low values 1.03 | locus YJR043C, strain POL32, hits give low values 1.01 | locus YJR075W, strain HOC1, hits give low values 1.02 | locus YKL190W, strain CNB1, hits give low values 1 | locus YLR039C, strain RIC1, hits give low values 1.07 | locus YLR058C, strain SHM2 (second series), hits give low values 0.998 | locus YLR262C, strain YPT6, hits give low values 1.02 | locus YML094W, strain GIM5, hits give low values 0.994 | locus YMR219W, strain ESC1, hits give low values 1.02 | locus YMR263W, strain SAP30, hits give low values 0.993 | locus YMR307W, strain GAS1, hits give low values 0.988 | locus YNL153C, strain GIM3, hits give low values 0.995 | locus YNL298W, strain CLA4 (second series), hits give low values 0.966 | locus YNL322C, strain KRE1, hits give low values 0.995 | locus YNR030W, strain Alg12, hits give low values 0.974 | locus YPL055C, strain LGE1, hits give low values 1.03 | locus YPL241C, strain CIN2, hits give low values 1.07 | locus YPR135W, strain CTF4, hits give low values 1.17
active: locus YLR085C, strain ARP6, hits give low values 1.25 [resistant]
